PubChem BioAssay (NCI)
About 83,000 compounds went through this panel and 20% of them were active in at least one assay; those are over-represented in the sample as a whole.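 The endpoint reported here, percent growth, reads 100 for growth as untreated, 0 for no net growth and -100 for all cells dead.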 Active and inactive are the calls of the source. Rule for the calls: active = growth percent below 10; inactive = the rest.

How the values were obtained:
Test in all cases: NCI-60 one-dose screen, 48 h (100 = growth as untreated, 0 = no growth, -100 = all killed)
Conditions in all cases: 10 µM
SK-MEL-2 melanoma = test system: SK-MEL-2 melanoma
EKVX NSCLC = test system: EKVX NSCLC
SN12C renal = test system: SN12C renal
UO-31 renal = test system: UO-31 renal
TK-10 renal = test system: TK-10 renal
ACHN renal = test system: ACHN renal
CAKI-1 renal = test system: CAKI-1 renal
A498 renal = test system: A498 renal
CCRF-CEM leukemia = test system: CCRF-CEM leukemia
MOLT-4 leukemia = test system: MOLT-4 leukemia

Measured: growth

CCOc1ccccc1/C=N\N=C\c1ccccc1O
inactive: SK-MEL-2 melanoma 100% | EKVX NSCLC 91.5% | SN12C renal 93.5% | UO-31 renal 52% | TK-10 renal 121% | ACHN renal 100% | CAKI-1 renal 92.9% | A498 renal 91.2% | CCRF-CEM leukemia 71.6%

O=C1CSC(=S)N1/N=C/c1ccc(Cl)s1
inactive: SK-MEL-2 melanoma 98.6% | EKVX NSCLC 101% | SN12C renal 95.8% | UO-31 renal 79.3% | TK-10 renal 118% | ACHN renal 98.4% | CAKI-1 renal 100% | A498 renal 103% | CCRF-CEM leukemia 98.6% | MOLT-4 leukemia 102%

CCC(CC)n1c(C)cc(=O)n1C(CC)CC
inactive: SK-MEL-2 melanoma 111% | EKVX NSCLC 113% | SN12C renal 105% | UO-31 renal 115% | TK-10 renal 109% | ACHN renal 101% | CAKI-1 renal 97.6% | A498 renal 116% | CCRF-CEM leukemia 107% | MOLT-4 leukemia 103%

COc1ccc2cc(-c3nc4ccccc4s3)c(Cl)nc2c1OC
inactive: SK-MEL-2 melanoma 95.8% | EKVX NSCLC 100% | SN12C renal 99.9% | UO-31 renal 64% | TK-10 renal 118% | ACHN renal 96.6% | CAKI-1 renal 94.5% | A498 renal 93.1% | CCRF-CEM leukemia 104%

Oc1cccc(-c2nc3sccn3c2-c2ccncn2)c1
inactive: SK-MEL-2 melanoma 83.7% | EKVX NSCLC 92.8% | SN12C renal 92.1% | UO-31 renal 76.8% | TK-10 renal 123% | ACHN renal 97.8% | CAKI-1 renal 69.8% | A498 renal 119% | CCRF-CEM leukemia 94.1% | MOLT-4 leukemia 101%

CC1OC2CC(=O)OC2C2=C1C(=O)c1c(O)c3c(c(O)c1C2=O)C1CC(O)C3(O)C(C)O1 (stereo not given)
inactive: EKVX NSCLC 13.1% | CCRF-CEM leukemia 12%
active: SK-MEL-2 melanoma -55.7% | SN12C renal -33% | UO-31 renal 1.82% | TK-10 renal -16.6% | ACHN renal -16.2% | CAKI-1 renal 8.24% | A498 renal -18.1% | MOLT-4 leukemia -21.7%

CC(=O)N[C@H](C(=O)N[C@@H](CCCNC(=N)N)C(=O)N[C@@H](CCCCN)C(=O)N[C@@H](CCCNC(=N)N)C(=O)N[C@]1(C)CCCCCC/C=C\CCC[C@@](C)(C(=O)N[C@@H](CCCNC(=N)N)C(=O)N[C@@H](CCC(=O)O)C(=O)N[C@@H](CC(C)C)C(=O)N[C@H](C(=O)N[C@@H](CCC(=O)O)C(N)=O)C(C)C)NC(=O)[C@H](CCC(N)=O)NC(=O)[C@H](CC(C)C)NC(=O)[C@H](CC(C)C)NC(=O)[C@H](CCCNC(=N)N)NC(=O)[C@H](CCCNC(=N)N)NC(=O)[C@H](CC(C)C)NC1=O)C(C)C
active: EKVX NSCLC -22.3% | SN12C renal -41.3% | TK-10 renal -43% | ACHN renal 9.21% | A498 renal 1.28%
inactive: SK-MEL-2 melanoma 53.5% | UO-31 renal 50.1% | CAKI-1 renal 16.1%

COc1ccc(/C=C/c2nnc(/C=C/c3ccc(OC)c(OC)c3)o2)cc1OC
inactive: SK-MEL-2 melanoma 20.3% | EKVX NSCLC 36.9% | SN12C renal 22.1% | UO-31 renal 37.4% | TK-10 renal 45.5% | ACHN renal 45.4% | CAKI-1 renal 51.4% | A498 renal 31.4%

Cc1n[nH]c(C)c1N=Nc1cccc2c1C(=O)c1ccccc1C2=O
inactive: SK-MEL-2 melanoma 105% | EKVX NSCLC 61.8% | SN12C renal 91.6% | UO-31 renal 66.4% | TK-10 renal 97.8% | ACHN renal 80% | CAKI-1 renal 73.6% | A498 renal 55.2%

CNS(=O)(=O)Oc1ccc(-c2ccc3occc3c2)cc1
inactive: SK-MEL-2 melanoma 108% | EKVX NSCLC 38.6% | SN12C renal 97.7% | UO-31 renal 90.4% | TK-10 renal 98.5% | ACHN renal 99.5% | CAKI-1 renal 93.3% | A498 renal 102% | CCRF-CEM leukemia 87.7% | MOLT-4 leukemia 96.2%

COc1ccc(C(=O)CSc2nc(-c3cc(OC)ccc3OC)cc(-c3ccc(OC)cc3)c2C#N)cc1
inactive: SK-MEL-2 melanoma 103% | EKVX NSCLC 89.1% | SN12C renal 97.6% | UO-31 renal 86.4% | TK-10 renal 103% | ACHN renal 97.4% | CAKI-1 renal 96.3%

CC(C)(C)OC(=O)N1CCc2c(sc3ncnc(N/N=C/c4cccc5ccccc45)c23)C1
active: EKVX NSCLC 8.53% | UO-31 renal -8.22% | ACHN renal 6.63% | A498 renal 4.77%
inactive: SK-MEL-2 melanoma 49.4% | SN12C renal 32.8% | TK-10 renal 36.9% | CAKI-1 renal 24.2%

O=C(O)c1cc([N+](=O)[O-])ccc1Oc1ccccc1
inactive: SK-MEL-2 melanoma 103% | EKVX NSCLC 97.9% | SN12C renal 95.3% | UO-31 renal 83.5% | TK-10 renal 88.5% | ACHN renal 101% | CAKI-1 renal 101% | A498 renal 102% | CCRF-CEM leukemia 101%

OC(CNc1ccnc2cc(Cl)ccc12)CNC1CCCCC1 (stereo not given)
inactive: SK-MEL-2 melanoma 91.8% | EKVX NSCLC 88.1% | SN12C renal 85.9% | UO-31 renal 61.2% | TK-10 renal 96.1% | ACHN renal 81.8% | CAKI-1 renal 71.2% | A498 renal 59.6% | CCRF-CEM leukemia 80.5%

CC(=O)N[C@H](C(=O)N[C@@H](CCCNC(=N)N)C(=O)N[C@@H](CCCCN)C(=O)N[C@@H](CCCNC(=N)N)C(=O)N[C@]1(C)CCC/C=C\CCC[C@@](C)(C(=O)N[C@@H](CC(C)C)C(=O)N[C@@H](CC(C)C)C(=O)N[C@@H](CCC(N)=O)C(=O)N[C@@H](CCC(=O)O)C(=O)N[C@@H](CCCNC(=N)N)C(=O)N[C@@H](CCC(=O)O)C(=O)N[C@@H](CC(C)C)C(=O)N[C@H](C(=O)N[C@@H](CCC(=O)O)C(N)=O)C(C)C)NC(=O)[C@H](CCCNC(=N)N)NC(=O)[C@H](CC(C)C)NC1=O)C(C)C
inactive: SK-MEL-2 melanoma 101% | EKVX NSCLC 101% | SN12C renal 103% | UO-31 renal 114% | TK-10 renal 96.2% | ACHN renal 109% | CAKI-1 renal 98.9% | A498 renal 116%

O=C1/C=C/[C@@H](O)[C@@H]2C[C@@H](O)C[C@H]2/C=C/CCC[C@H](CCc2ccc(NC(=S)Nc3ccc4c(c3)C(=O)OC43c4ccc(O)cc4Oc4cc(O)ccc43)cc2)O1
inactive: EKVX NSCLC 12.7% | SN12C renal 10.1% | UO-31 renal 11% | ACHN renal 14.9% | CAKI-1 renal 22.2%
active: SK-MEL-2 melanoma -9.15% | TK-10 renal -21.2% | A498 renal -29.7% | CCRF-CEM leukemia -2.59% | MOLT-4 leukemia -8.92%

C=C1CCC2(C#N)[C@H]3[C@H](CC[C@@H]2C)[C@@H](C)C[C@@H](CC(C)(C)NC(=O)CN2CCC2=O)[C@H]13 (stereo not given in full)
inactive: SK-MEL-2 melanoma 64.4% | EKVX NSCLC 52.6% | SN12C renal 57.1% | UO-31 renal 47.3% | TK-10 renal 81.4% | ACHN renal 65.6% | CAKI-1 renal 56.4% | A498 renal 92.1%

COc1ccc(C2=Cn3c(CCC(=O)c4nc5ccccc5[nH]4)nnc3SC2)cc1
inactive: SK-MEL-2 melanoma 106% | EKVX NSCLC 90.3% | SN12C renal 98.9% | UO-31 renal 82% | TK-10 renal 125% | ACHN renal 110% | CAKI-1 renal 96.9% | A498 renal 58%

NC(CSC(c1ccccc1)(c1ccccc1)c1cccc2ccccc12)C(=O)O (stereo not given)
inactive: SK-MEL-2 melanoma 98.6% | EKVX NSCLC 88% | SN12C renal 82.7% | UO-31 renal 84.3% | TK-10 renal 115% | ACHN renal 97.4% | CAKI-1 renal 89.9% | A498 renal 100% | CCRF-CEM leukemia 86.2%

CC(C)c1ccc(C(C)C(=O)N(CC2=C(C(C)c3ccccn3)c3ccccc3C2)C(C)C)cc1 (stereo not given)
active: UO-31 renal -12.2% | CAKI-1 renal 3.55%
inactive: SK-MEL-2 melanoma 24.1% | EKVX NSCLC 13.6% | SN12C renal 34% | TK-10 renal 53.8% | ACHN renal 36.6% | A498 renal 49.1% | CCRF-CEM leukemia 30.4%

CCC(=O)OC1CCC2C3CCC(=O)OC3C(C)(CCC(=O)O)CC12C (stereo not given)
active: EKVX NSCLC 8.81% | CAKI-1 renal -4.08% | A498 renal -71.5% | CCRF-CEM leukemia -14.8% | MOLT-4 leukemia -0.59%
inactive: SK-MEL-2 melanoma 12.7% | SN12C renal 55.5% | UO-31 renal 47.1% | TK-10 renal 47% | ACHN renal 43.9%

COC(=O)C1OC1c1cc([N+](=O)[O-])ccc1OC (stereo not given)
inactive: SK-MEL-2 melanoma 111% | EKVX NSCLC 102% | SN12C renal 107% | UO-31 renal 74.4% | TK-10 renal 107% | ACHN renal 108% | CAKI-1 renal 83.2% | A498 renal 127% | CCRF-CEM leukemia 96% | MOLT-4 leukemia 83.6%

Cc1ccc(S(=O)(=O)N/N=C2\CCCc3ccccc32)cc1
inactive: SK-MEL-2 melanoma 103% | EKVX NSCLC 93.6% | SN12C renal 112% | UO-31 renal 88.1% | TK-10 renal 119% | ACHN renal 94.9% | CAKI-1 renal 89.8% | A498 renal 91.8% | CCRF-CEM leukemia 91.8% | MOLT-4 leukemia 101%

O=C(N/N=C/c1ccc(Cl)cc1)c1ccc(Cc2n[nH]c(=O)c3cccnc23)cc1
inactive: SK-MEL-2 melanoma 108% | EKVX NSCLC 105% | SN12C renal 100% | UO-31 renal 74.3% | TK-10 renal 107% | ACHN renal 102% | CAKI-1 renal 94.8% | A498 renal 131% | CCRF-CEM leukemia 107% | MOLT-4 leukemia 98.6%

O=C(N/N=C/c1cc([N+](=O)[O-])ccc1O)c1cccc2ccccc12
inactive: SK-MEL-2 melanoma 66.4% | EKVX NSCLC 33.5% | SN12C renal 51.1% | UO-31 renal 19.1% | TK-10 renal 46.3% | ACHN renal 15.7% | CAKI-1 renal 19.9% | A498 renal 62.4%
active: CCRF-CEM leukemia -8.77% | MOLT-4 leukemia 9.21%

COc1ccc(C(=O)CC(CC(=O)c2ccc(OC)cc2)c2c(C)nn(-c3ccccc3)c2Cl)cc1
inactive: SK-MEL-2 melanoma 94.3% | EKVX NSCLC 102% | SN12C renal 93.3% | UO-31 renal 72.8% | TK-10 renal 103% | ACHN renal 90.8% | CAKI-1 renal 85.1% | A498 renal 80.8%

NC(=O)c1cccc(-n2ccc3cc(NC(=O)Nc4ccc(Cl)c(C(F)(F)F)c4)ccc32)n1
inactive: SK-MEL-2 melanoma 97.2% | EKVX NSCLC 57.7% | SN12C renal 73.4% | UO-31 renal 77.3% | TK-10 renal 83.7% | ACHN renal 71.3% | CAKI-1 renal 61% | A498 renal 56.9% | CCRF-CEM leukemia 62.5% | MOLT-4 leukemia 52%

O=C(/C=C/c1cccc(B(O)O)c1)c1cccc(B(O)O)c1
active: SN12C renal -3.76% | UO-31 renal -82.5% | TK-10 renal -11.7% | ACHN renal 0.0369% | CAKI-1 renal -8.72% | CCRF-CEM leukemia -13.8% | MOLT-4 leukemia 2.84%
inactive: SK-MEL-2 melanoma 44.8% | EKVX NSCLC 56.3% | A498 renal 65.5%
